Bioassay records (PubChem)
Pf Dd2 growth: blocks in vitro growth of P. falciparum Dd2 | P. falciparum Dd2 growth, SYBR Green, 72 h | Potency, µM (titrated, usually from 28.9 µM), inactives show at the top dose activity, negative = inhibition, hits mostly inhibitors | actives 4.3% (n = 120,000); active = well fitted inhibition curve with a large enough effect;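 note: plate controls were DMSO vehicle for no effect and reference drug for full effect; nearly all actives have a fitted effect of over 65% in size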
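Readout: SYBR Green fluorescence, 485 nm excitation, 535 nm emission, after ~16 h lysis at 37C. Before that, Dd2-infected red cells (2.5% hematocrit) grew 72 h with compound, 29 uM top final concentration.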
Active calls of the source: *; i = inactive; [ ] = remark or other dose. Many of the other results were omitted from the sample, so hits are more common in it than they were. Potency is the fitted concentration of half-maximal effect.

SMILES	Pf Dd2 growth
COCCC1(C(=O)O)CCCN(CCS(C)(=O)=O)C1 (stereo not drawn)	-12.6%
Cc1ccc(-c2cccc(C=O)c2)c(C)c1	3.8%[44.1 µM]
Cc1cn2nc(C(=O)NCc3cccc(Cl)c3)cc2c(=O)[nH]1	8.3%
Cn1ccnc1-c1ccc(N2CC[C@@]3(O)CCN(S(C)(=O)=O)C[C@H]3C2)nn1	-7.7%
COc1ccc(CN2CCOc3ccc(C(=O)NCc4ccccc4F)cc3C2)cc1OC	i
Cc1nc(-c2ccc(F)cc2)n(CC(=O)Nc2cc(F)ccc2F)c(=O)c1CCO	-16.2%
O=C(N1CCN(Cc2ccccc2)CC(O)C1)C1(N2CCCC2)CCCC1 (stereo not drawn)	4.47µM*
Cc1cccc(N(C)C(=O)Cn2nc3n(c2=O)CCCC3)c1	19.0%
Cc1ccc(S(=O)(=O)c2nc(-c3cccs3)oc2SC(C)C)cc1	-9.4%
Cc1ccc(C2(c3noc(CN(C)Cc4ccc(C)o4)n3)CCCC2)cc1	-28.2%
Cc1cncc(C(=O)N2CCOc3c(O)cc(-c4nc5ccccc5s4)cc3C2)c1	7.94µM*
O=C(c1ccccc1OCC1CCCN(Cc2ccsc2)C1)N1CCCC1 (stereo not drawn)	-3.1%
CC(C)CN(CCCNC(=O)CN1C(=O)COc2ccc(S(=O)(=O)N3CCCCCC3)cc21)CC(C)C	11.2µM*
O=C1c2c(nc(COc3ccccc3)n2Cc2ccccc2)NCCN1Cc1ccccc1	-33.6%[44.1 µM]
O=C(c1ccc2c(c1)N(Cc1ccccc1F)C(=O)c1ccccc1S2=O)N1CCC(Cc2ccccc2)CC1 (stereo not drawn)	-3.2%
Cc1cccc(-c2cnc3[nH]cc(CC(N)=O)c3c2)c1	i
Cc1cccc(OCC(=O)c2ccc3c(c2)N(CC(=O)N(C)Cc2ccccc2)C(=O)CO3)c1	-11.3%
Cc1ccc(C(=O)N(CC(C)C)CC2CN(C(=O)Nc3cccc(Cl)c3)CCO2)cc1 (stereo not drawn)	-26.0%
COC[C@H]1CCCN1C(=O)C[C@@H]1O[C@H](CNC(=O)c2ccccc2)[C@@H](O)[C@H]1O	7.3%[44.1 µM]
CC(Oc1ccccc1)C(=O)N1CCCC(n2cc(-c3nc(C4CC4)no3)nn2)C1 (stereo not drawn)	-7.8%
COCCN1C(=O)c2ccccc2C(C(=O)NCCC(C)C)C12CCCC2 (stereo not drawn)	-19.3%
O=C(Cc1ccccc1Cl)N[C@@H]1CN(c2ncccn2)C[C@H]1CO	16.3%
O=C(NC1CCN(c2ccc(F)cc2)C1=O)c1ccc(F)cc1Cl (stereo not drawn)	-9.5%
COc1ccc(OC)c(NC(=O)Cn2c(-c3ccc(F)cc3)nc(C)c(CCO)c2=O)c1	-8.8%
O[C@@H]1C[C@@H](c2nc(Cc3ccccc3)no2)N(CCCc2ccccc2)C1	i
SMILES	Pf Dd2 growth
COCc1cn([C@H]2CO[C@H]3[C@@H]2OC[C@H]3OC(=O)Nc2ccc(C)cc2)nn1	-15.1%[44.1 µM]
CCS[C@H]1CCN2C(=O)c3ccccc3NC(=O)[C@H]12	3.8%[44.1 µM]
COCCC(=O)N1CCC2(CC1)CC(N(Cc1ccccc1)C1CC1)CCO2 (stereo not drawn)	i
CNC(=O)[C@@H]1C[C@@H](n2cc(CNC(=O)Nc3ccc(Cl)cc3)nn2)CN1	-5.7%
COCCO[C@H]1COCCN(S(=O)(=O)c2ccc(F)cc2)C1	7.6%[44.1 µM]
CO[C@H]1C(=O)N(C(C)C)[C@H]1C1CCN(C(=O)Cn2nc(C(F)(F)F)cc2C)CC1	-2.6%
Cc1cc(Nc2ccc(Cl)cc2C)nc(-n2nc(C)cc2C)n1	3.55µM*
O=C(NCc1ccccc1F)c1noc(-c2ccc(F)cc2)n1	45.0%
COc1cc(CNCc2c(C(=O)O)c(C)n(Cc3cccc(Cl)c3)c2C)cc(OC)c1OC	0.1%
c1ncc(CN2CC(Oc3ccc4c(c3)OCO4)C2)s1	i
Cc1ccc(C2Cn3nnc(C(=O)N4CCC(C(=O)NCc5ccco5)CC4)c3CO2)cc1 (stereo not drawn)	-18.6%
COCCN1CC(CNc2nc(CCN)nc3sc(C)c(C)c23)CC1=O (stereo not drawn)	-0.8%
COc1ccc(NC(=O)CCc2ccc3c(c2)CN(C(=O)NC(C)C)CCO3)cn1	-21.4%
Cn1nc(C(=O)Nc2ccc(F)c(Cl)c2)c2c1-c1ccccc1S(=O)(=O)C2	8.91µM*
Cc1ccc(C2c3c(-c4ccccc4O)n[nH]c3C(=O)N2CCc2ccccc2)cc1 (stereo not drawn)	10µM*
Cc1cccc(Cn2cc(S(=O)(=O)c3ccccc3)c(=O)c3cc(F)c(N4CCOCC4)cc32)c1	8.91µM*
COc1ccccc1-c1nnc([C@H]2CCN(Cc3ccc(F)cc3)C2)o1	i
CC(C)C[C@@H]1N[C@H](C(=O)NC2CCC2)Cc2cn(Cc3ccncc3)c3cccc1c23	-28.3%[44.1 µM]
COc1ccc(-c2noc(C(=O)O)c2[C@@H](C)NC(=O)Nc2ccccc2)cc1	12.6%[44.1 µM]
COc1ccccc1NC(=O)Cn1c(C)ccc(NS(=O)(=O)c2ccccc2)c1=O	1.41µM*
Cc1cnccc1N1CCCN(C(=O)C2CC3(CCNCC3)CN2)CC1 (stereo not drawn)	-1.7%
COc1ccc(-c2nc(C3CC3)nc3c2CCN(Cc2ccsc2)CC3)cc1	10µM*
Cc1ccc(-c2noc(C(C)Oc3ccccc3)n2)nn1 (stereo not drawn)	-13.2%
COCC1CN(C)CC12CCN(Cc1ccncc1F)CC2 (stereo not drawn)	19.2%
O=C(Nc1ccccc1)N1CC(c2nc(CCOCC3CC3)no2)C1	-15.8%
SMILES	Pf Dd2 growth
O=C(c1ccc(Cl)nc1)N1CCn2c(nn(-c3ccc([N+](=O)[O-])cc3)c2=O)C1	-5.2%
CCOC(=O)c1ccccc1NC(=O)c1cnn(-c2ccc(OC)cc2)c1C1CCN(C(=O)OC(C)(C)C)CC1	59.3%
O=C(c1ccncc1)N1CC[C@H](c2nnc(-c3ccncc3)o2)C1	i
Cc1nc(-c2c3n(c(=O)n(CC(=O)Nc4ccc5c(c4)OCO5)c2=O)CCCCC3)no1	-10.7%
Cc1cnc(C2CC2)n1C1CCCNC1 (stereo not drawn)	-6.8%
O=C(CCC[C@@H]1[C@H]2CCCN3CCC[C@@H](CN1C(=O)Nc1ccccc1)[C@@H]23)Nc1ccccc1	-18.9%
COc1ccc(CCNC(=O)c2nnn3c2COC(c2ccc(C)cc2)C3)cc1OC (stereo not drawn)	8.91µM*
CCCN(C(=O)c1cc2c(=O)[nH]c3ccc(C)cc3c2s1)c1ccc(CC)cc1	-13.8%
O=C(O)CSc1c2c(nc3cc(C(=O)Nc4ccc(F)c(Cl)c4)ccc13)CCC2	-27.0%
CCc1nc2ccc(C(=O)N3CCN(c4ccccc4F)CC3)cc2nc1CC	2.82µM*
CN1CC(=O)N(C2CCCNC2)Cc2c(NC3CCN(Cc4ccccc4)CC3)ncnc21 (stereo not drawn)	-2.9%
O=C(c1cc(-c2ccc(Br)cc2)n[nH]1)N1CCN(S(=O)(=O)c2ccc(Br)cc2)CC1	8.91µM*
COC[C@@H]1CN(C(=O)c2occc2C)C[C@H]1c1ccncc1	3.5%
Cc1nc(-c2cccc(NC(=O)N[C@H](C)c3onc(C)c3C(=O)O)c2)no1	16.6%[44.1 µM]
O=C1CCCCCN1C1CCN(Cc2ccc(F)cc2)CC1	-6.7%[44.1 µM]
Cc1cc(C)cc(-c2ccccc2CN)c1	12.6µM*
CCn1ccc(C(=O)N2CCC3(CCC3NC(=O)COC)CC2)n1 (stereo not drawn)	9.9%
COCCN1C(=O)C(CC(N)=O)=C2CCCCC21 (stereo not drawn)	15.4%
